# Test results taken from PubChem BioAssay (NCATS).
# Several values for one entry are separate records, joined by “and”; a condition that tells them apart may be missing. Identical values can stand only once. Results filed as inconclusive are left out. A number with no mark means an inactive call. Activity calls are given as the source filed them. Calls follow the shape of the dose curve; as a rule, active = well fitted cell-killing curve with a large enough effect; inconclusive = small, poorly fitted or top-dose-only effect, or effect the other way; inactive = no such curve, though single readings can be large or run the other way.
# Key:
# [1] = Viability qHTS for spleen associated tyrosine kinase inhibitor (SYKi) naive MV4-11 cells (AID 1963823); also: nearly all actives have a fitted effect of over 40% in size
# Summary of the method: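 CellTiter-Glo luminescence, 10 min room-temperature incubation, gave viability. Cells: naive MV4-11 (500/well), treated 72 hr at 37 C, 5% CO2.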
# [2] = Viability qHTS for spleen associated tyrosine kinase inhibitor (SYKi) drug resistant MV4-11 cells (AID 1963824); also: nearly all actives have a fitted effect of over 35% in size
# Summary of the method: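 SYK inhibitor-resistant MV4-11 AML cells, 500 per well, added to predispensed compounds and incubated 72 hr at 37 C, 5% CO2. Viability measured by CellTiter-Glo luminescence after 10 min at room temperature.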
# Potency is read from the fitted curve at half-maximal effect.
Compound,Potency [1],Potency [2],viability (% of control) [1],"viability, % of control [2]"
N#Cc1ccc(Nc2nc(-c3ccc(O)cc3O)cs2)cc1C(F)(F)F,5.17 µM (active),4.61 µM (active),–,–
C[C@@H]1C(=O)OC[C@H]2C(C(=O)O)=C[C@@H]3CC(C)(C)C[C@]312,inactive,inactive,–,–
CC(C)COc1ccc(CNC(=O)N(Cc2ccc(F)cc2)C2CCN(C)CC2)cc1,18.4 µM (active),13 µM (active),–,–
O=Nc1c2[nH]c3ccccc3nc-2c2ccccc12,5.8 µM (active),10.3 µM (active),–,–
C[C@@H]1CN(CC(=O)Nc2ccc3c(c2)Cc2cccc(-c4cc(=O)cc(N5CCOCC5)o4)c2S3)C[C@H](C)O1,8.33 µM (active),4.68 µM (active),–,–
CC1(C)[C@@H](O[C@H]2O[C@H](C(=O)O)[C@@H](O)[C@H](O)[C@H]2O[C@@H]2O[C@H](C(=O)O)[C@@H](O)[C@H](O)[C@H]2O)CC[C@]2(C)[C@H]3C(=O)C=C4[C@@H]5C[C@@](C)(C(=O)O)CC[C@]5(C)CC[C@@]4(C)[C@]3(C)CC[C@@H]12,inactive,inactive,–,–
C[C@@H](CN1CCC(n2c(=O)[nH]c3cc(Cl)ccc32)CC1)NC(=O)c1ccc2ccccc2c1,20.6 µM (active),11.6 µM (active),–,–
COc1cc(C(=O)O)ccc1OC1OC(CO)C(O)C(O)C1O (stereo not drawn),inactive,inactive,–,–
C=C1C(=O)O[C@H]2C[C@@H](C)[C@@H]3CCC(=O)[C@@]3(C)C[C@H]12,4.11 µM (active),2.59 µM (active),–,–
CCOC(=O)[C@H](CCc1ccccc1)N[C@@H](C)C(=O)N1C2CCCCC2C[C@H]1C(=O)O (stereo partly drawn),16.4 µM (active),6.51 µM (active),–,–
Nc1ccc(-c2cccc3c(=O)cc(N4CCOCC4)oc23)cc1,9.2 µM (active),7.31 µM (active),–,–
COc1cc(C(=O)OC[C@@]2(O)CO[C@@H](O[C@H]3[C@H](Oc4ccc(C(=O)O)cc4OC)O[C@H](CO)[C@@H](O)[C@@H]3O)[C@@H]2O)ccc1O,inactive,inactive,–,–
COc1cc(C(C)C)c(Oc2cnc(N)nc2N)cc1I,10.3 µM (active),10.3 µM (active),–,–
CNC(=O)O[C@H]1COc2ccc(N3CCN(C4COC4)CC3)cc2[C@@H]1NC(=O)c1ccc(F)cc1,inactive,inactive,–,–
Cc1sc2c(c1C)C(c1ccc(Cl)cc1)=N[C@H](CC(=O)NCCCCNC(=O)COc1cccc3c1C(=O)N([C@H]1CCC(=O)NC1=O)C3=O)c1nnc(C)n1-2,0.0461 µM (active),0.0461 µM (active),–,–
CC(C)(O)/C=C/C(=O)[C@](C)(O)[C@H]1[C@H](O)C[C@@]2(C)[C@@H]3CC=C4[C@@H](C=C(O[C@@H]5O[C@H](CO)[C@@H](O)[C@H](O)[C@H]5O)C(=O)C4(C)C)[C@]3(C)C(=O)C[C@]12C,inactive,inactive,–,–
COc1cc2c(cc1O)CC(O)(CO)C(CO)C2c1ccc(OC2OC(CO)C(O)C(O)C2O)c(OC)c1 (stereo not drawn),inactive,inactive,–,–
COC(=O)[C@@]1(C)CC[C@]2(C(=O)O[C@@H]3O[C@H](CO)[C@@H](O)[C@H](O)[C@H]3O)CC[C@]3(C)C(=CCC4[C@@]5(C)CC[C@H](O[C@@H]6O[C@H](C(=O)O)[C@@H](O)[C@H](O)[C@H]6O)C(C)(C)C5CC[C@]43C)[C@@H]2C1 (stereo partly drawn),–,–,68.6% [at 9.25 µM],81.9% [at 9.25 µM]
C=C(C)C(=O)O[C@H]1[C@H]2C(=C)C(=O)O[C@@H]2C[C@@H](C)[C@@H]2O[C@@H]2C(=O)[C@](C)(O)[C@@H]1OC(=O)C(=C)C,1 µM (active),1 µM (active),–,–
COC(=O)C12C(=O)C(C)=C(O)C1(C)C(C)=CC1C3(CO)CCC(O)C(C)(C)C3CCC12C (stereo not drawn),inactive,inactive,–,–
CC[C@H]1OC(=O)[C@H](C)[C@@H](O[C@H]2C[C@@](C)(OC)[C@@H](O)[C@H](C)O2)[C@H](C)[C@@H](O[C@@H]2O[C@H](C)C[C@H](N(C)C)[C@H]2O)[C@](C)(O)C[C@@H](C)/C(=N/OCOCCOC)[C@H](C)[C@@H](O)[C@]1(C)O,inactive,inactive,–,–
CS(=O)(=O)c1ccc([C@@H](CC2CCCC2)C(=O)Nc2cnccn2)cc1Cl,31.6 µM (active),25.1 µM (active),–,–
CN1C/C=C/CCOc2cccc(c2)-c2ccnc(n2)Nc2cccc(c2)C1,0.417 µM (active),0.206 µM (active),–,–
O=C(C(c1ccccc1)c1ccccc1)N1CCN(CC(O)COc2cccc3ncccc23)CC1 (stereo not drawn),20.9 µM (active),10.3 µM (active) and 11.8 µM (active),–,–
